CYP2C19 act: increases human CYP2C19 enzyme activity; recombinant CYP2C19, luciferin-H EGE luminescence; stronger effect = higher value; 0 = fully inhibited enzyme, 1 = untreated enzyme; AID 1025; 96,000 tested, under 10 active; activation factor at 5 µM;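 active = activation factor of at least 2 at 5 µM in the primary screen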;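 also: 0 = wells with 2.5 mM tranylcypromine and 1 = vehicle-only wells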
Target sequence (P33261 whole entry, looked up): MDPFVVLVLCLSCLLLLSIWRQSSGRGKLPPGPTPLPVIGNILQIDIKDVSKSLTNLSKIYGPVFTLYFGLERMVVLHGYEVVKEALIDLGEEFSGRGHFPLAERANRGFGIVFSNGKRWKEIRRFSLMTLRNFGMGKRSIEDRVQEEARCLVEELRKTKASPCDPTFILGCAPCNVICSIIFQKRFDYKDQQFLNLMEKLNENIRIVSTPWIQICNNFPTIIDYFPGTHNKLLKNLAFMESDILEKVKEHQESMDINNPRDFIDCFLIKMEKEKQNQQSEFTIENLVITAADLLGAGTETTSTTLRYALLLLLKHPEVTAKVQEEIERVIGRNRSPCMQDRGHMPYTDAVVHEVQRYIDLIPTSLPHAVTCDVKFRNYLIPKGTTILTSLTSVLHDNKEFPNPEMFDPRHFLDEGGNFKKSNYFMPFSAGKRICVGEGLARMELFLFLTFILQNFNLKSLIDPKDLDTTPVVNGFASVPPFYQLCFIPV
CYP2C19 inh: blocks human cytochrome P450 2C19; CYP2C19 Supersomes, luciferin-H EGE luminescence, 30 min; 96,000 tested, 21% active; P33261; inhibition, % at 5 µM;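 active = CYP2C19 inhibition above a set limit at 5 µM in the primary screen, cut at about 50% in these data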;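 also: plate controls were negative control wells for no effect and 2.5 mM tranylcypromine positive control for full effect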
CYP2C9 inh: blocks human cytochrome P450 2C9. P11712. CYP2C9 Supersomes, luciferin-H conversion, luminescence. AID 777. inhibition, % at 5 µM. 96,000 tested, 20% active;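 active = blocking of liver enzyme CYP2C9 beyond about 50% at 5 µM, limit read from the data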
CYP2C9 activ: CYP2C9 (human) activation; P11712; recombinant CYP2C9, luciferin-H conversion, luminescence; stronger effect = higher value; factor 1 = untreated enzyme, 0 = blocked; activation factor at 5 µM; 96,000 tested, 1.4% active;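 active = activation factor of 2 or more for CYP2C9 at a 5 µM dose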;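 also: 0 = sulfaphenazole-blocked wells and 1 = vehicle-only wells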
MRP-1 activ: MRP-1 activation; H69AR cells + doxorubicin, viability rescue, CellTiter-Glo; viability increase, % at 10 µM; 140,000 tested, 0.61% active;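 active = viability gain under doxorubicin at or above a set limit, the compound median plus 3 SD, cut at about 4.7% in these data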;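 also: MRP-1 overexpressing cells given doxorubicin 25 µM after compound pretreatment; 18-22 h compound pretreatment then 72 h with doxorubicin before readout; 0% = doxorubicin-only wells and 100% = vehicle-treated cells without doxorubicin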
MRP resist rev: compounds reversing MRP-mediated drug resistance; 85,000 tested, 0.04% active; differential viability (reversal), % at 10 µM; AID 602; H69AR cells + 2 uM doxorubicin, CellTiter-Glo, 72 h;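 active = viability drop by adding the cancer drug above about 55%, with treated viability meeting a 40% cutoff, limit read from the data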;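 also: viability without doxorubicin minus viability with 2 µM doxorubicin for each compound; larger differential means the compound sensitizes cells more to doxorubicin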
* hit, by the source's call; x = no result given. Shown are actives, neighbours in structure and some others; about 21% of the full set was active somewhere.

SMILES	CYP2C19 act	CYP2C19 inh	CYP2C9 inh	CYP2C9 activ	MRP-1 activ	MRP resist rev
CS(=O)(=O)N1CCCC(C(=O)NCCN2CCC(Cc3ccccc3)CC2)C1 (centres undefined)	0.4	64.2*	-7.0	1.1	-1.7	4.9
COCCNC(=O)/C(=C/c1ccccc1Cl)c1ccccc1	x	x	x	x	-1.2	x
Cc1nc2cc(-c3cccc(F)c3)nn2c(C)c1CCC(=O)NC(C)CCc1ccco1 (centres undefined)	0.1	90.7*	91.3*	0.1	-0.3	6.7
Cc1[nH]nc2c1-c1nc3ccccc3nc1C(C)(C)C2	0.3	67.6*	38.0	0.6	-3.3	-15.3
CC(C)(C)c1ccc(OCCCC(=O)NC2=NCCS2)cc1	0.4	64.8*	32.2	0.7	-1.3	x
CCS(=O)(=O)c1nc2ccccc2n1Cc1ccccc1Cl	0.1	91.3*	61.8*	0.4	-1.1	11.3
CC(NC(=O)C12CC3CC(C1)CC(n1cncn1)(C3)C2)C12CC3CC(CC(C3)C1)C2 (centres undefined)	0.3	67.9*	71.7*	0.3	-4.4	x
O=[N+]([O-])c1ccc2c(c1)C=C1CCCCC1(N1CCCC1)O2 (centres undefined)	x	x	x	x	0.0	x
CC1(C)CC(=O)C2=C(C1)OC(N)=C(C#N)C2C1CC=CCC1 (centres undefined)	x	x	x	x	-1.9	-21.1
CCOC(=O)c1nn(-c2ccccc2C)c(=O)c(C#N)c1C	0.4	64.8*	7.9	0.9	0.1	29.9
Cc1cc(N/N=C(/CCC(=O)O)C(=O)O)nc2ccccc12	x	x	x	x	-1.3	x
COc1cc(C(=S)N2CCCCC2)ccc1O	0.6	35.6	41.0	0.6	-0.6	x
Cc1ccc(N2CCN(S(=O)(=O)N3CCCCC3)CC2)cc1Cl	x	x	x	x	0.5	x
Clc1ccc(OCc2nn3c(C4CCCCC4)nnc3s2)c(Cl)c1	0.9	8.6	-3.2	1	0.2	10.3
COc1ccc(Cn2c(CCCO)nc3ccccc32)cc1OC	0.1	90.8*	59.1*	0.4	-2.1	10.9
CCOc1ccccc1N1CCN(C(=O)C(F)(F)F)CC1	0.8	23.5	10.0	0.9	-0.5	0.1
Cc1ccc(N(C(=O)CCC(=O)Nc2cc(C)on2)C(C(=O)NC2CCCC2)c2ccncc2)cc1 (centres undefined)	0.4	64.0*	69.4*	0.3	-1.5	-2.9
CCOC(=O)CSc1nnc(-c2ccccc2OC)o1	0.6	35.7	-95.3	2*	-3.1	-21.0
Cc1ccc(C)c(N2CCN(C(=O)C3CCN(S(=O)(=O)c4c(C)noc4C)CC3)CC2)c1	x	x	x	x	x	16.2
COc1ccc(S(=O)(=O)Cc2ccc(C(=O)N3CCN(c4cccc(C)c4C)CC3)o2)cc1	0.4	55.5*	75.8*	0.2	-4.3	-41.7
Cc1ccccc1N1CCN(C2=NC(=O)/C(=C\c3cccs3)S2)CC1	x	x	x	x	-3.3	x
Cn1cc(SCC(=O)Nc2ccc3c(c2)OCO3)c2ccccc21	0	100.4*	65.1*	0.3	-0.9	10.3
CCCCOc1cccc(-c2cc(C(=O)NNC(=S)NCC)c3ccccc3n2)c1	1	-3.7	11.4	0.9	-1.4	x
CCOc1cc(S(=O)(=O)NCC2OCCc3ccccc32)c(OCC)cc1-n1cnnn1 (centres undefined)	0.7	31.8	50.8*	0.5	-1.1	-6.1
O=c1c2ccccc2[nH]c(=S)n1-c1cccc(S(=O)(=O)N2CCCC2)c1	x	x	x	x	0.4	x
SMILES	CYP2C19 act	CYP2C19 inh	CYP2C9 inh	CYP2C9 activ	MRP-1 activ	MRP resist rev
Cc1nnc(SCc2cc(=O)[nH]c(Nc3nc(C)c4ccccc4n3)n2)s1	x	x	x	x	x	-13.5
Cc1cc(Cl)ccc1NC(=O)CSc1nnc(Cc2cccs2)n1Cc1ccco1	0.4	61.2*	48.7	0.5	-0.1	-0.9
Cc1cc(N2C(=O)C(=O)/C(=C(/O)c3ccccc3)C2c2cccs2)no1 (centres undefined)	1	0.2	70.8*	0.3	-0.7	2.7
O=c1[nH]c2ccccc2n1CCCN1CCN(C(c2ccccc2)c2ccccc2)CC1	x	x	x	x	-2.9	-21.1
N=C1C=CC=C2C1=NC1(CCCCC1)N2O	0.8	18.2	21.5	0.8	-1.6	-4.2
CCOC(=O)C1C2C=CC3(CN(c4ccccc4CC)C(=O)C13)O2 (centres undefined)	x	x	x	x	x	-7.8
O=C(Oc1cccc2cccnc12)c1ccc2c(c1)OCCO2	0.6	44.8	-231.1	3.3*	-5.2	-9.5
Nc1c(-c2ccc(Cl)cc2)cnn1C1CCS(=O)(=O)C1 (centres undefined)	1	-1.1	-6.5	1.1	-0.5	13.1
Clc1ccccc1CSc1nnc(Cn2cnc3ccccc32)n1-c1ccccc1	0.4	60.7*	2.0	1	-0.3	1.6
O=c1c(CN2CCN(Cc3ccccc3)CC2)coc2ccc(Cl)cc12	0.6	44.3	-182.1	2.8*	-1.1	x
CCCCCN=Cc1c(C)[nH]n(-c2nc3ccccc3s2)c1=O	0.5	52.6*	72.7*	0.3	-2.6	-1.3
Cc1ccccc1-n1nnnc1Sc1nnnn1-c1ccccc1	0.1	87.9*	16.8	0.8	-3.1	-1.6
O=C(Cn1nnc(-c2ccc(Cl)cc2)n1)NCCC1=CCCCC1	0.5	52.5*	36.3	0.6	0.0	-11.9
Cc1ccc(C)n1-n1c(C)nc2scc(-c3ccccc3)c2c1=O	0.3	72.3*	73.9*	0.3	-3.1	10.4
O=C(COc1ccccc1F)Nc1ccc(S(=O)(=O)NCc2ccco2)cc1	0.8	17.2	53.1*	0.5	-3.7	12.8
CCC1CCC2(CC1)NNC(=S)NN2	0.7	33.3	19.2	0.8	-2.9	x
Cc1ccc(S(=O)(=O)Cn2nnnc2C(CC(C)C)N2CCN(c3ccccc3)CC2)cc1 (centres undefined)	x	x	x	x	-0.1	23.7
COc1ccc(N2CCN(C(c3cc(OC)ccc3OC)c3nnnn3CC3CCCO3)CC2)cc1 (centres undefined)	x	x	x	x	-1.2	17.0
COc1cc(C)nc(N(Cc2ccccc2)S(=O)(=O)c2ccccc2)n1	0.2	83.1*	73.9*	0.3	-0.9	9.3
COc1cccc(/C=N/n2c(C)nc3ccccc32)c1OC	0.6	39.4	68.5*	0.3	-0.8	-2.5
COc1ccc2cc3cc(C(=O)Nc4ccc5c(c4)OCCO5)oc3nc2c1	0.5	45.5	34.0	0.7	-2.8	-0.5
CC(=O)Nc1ccc(S(C)(=O)=O)c(C)c1	x	x	x	x	-0.7	x
Cc1cc(C(=O)CSc2nc3ccccc3[nH]2)c(C)n1Cc1ccco1	x	x	x	x	0.9	x
O=C(NCc1ccc2c(c1)OCO2)C1CCC(CNS(=O)(=O)c2ccccc2)CC1 (centres undefined)	x	x	x	x	-0.7	-5.5
COc1ccc(S(=O)(=O)Cc2ccc(C(=O)N3CCN(c4cc(Cl)ccc4C)CC3)o2)cc1	0.4	61.2*	84.8*	0.2	-1.6	-14.7
O=C(CSc1nc2ccccc2n1CCc1ccccc1)NC1CCS(=O)(=O)C1 (centres undefined)	0	96.5*	99.1*	0	-0.2	28.4
CCn1c(-c2csc(-c3ccc(Cl)cc3)n2)n[nH]c1=S	0.7	28.9	8.1	0.9	0.4	5.0
CCCCC1(C)Nc2ccccc2-c2nc3ccccc3n21 (centres undefined)	0.2	80.9*	57.0*	0.4	1.9	-20.6

High-throughput results (PubChem)
